test system: RIPK3

Kinases covered, RIPK3:
CNC(=O)c1ccc2c(c1)ncn2-c1ccc(CC(=O)OC(C)(C)C)cc1 [GSK840]
Cc1cc(-c2cnc(N)c3c(-c4ccc5scnc5c4)csc23)n(C)n1 [GSK843]
CC(C)S(=O)(=O)c1ccc2nccc(Nc3ccc4scnc4c3)c2c1 [GSK872]
